From article PMC5540273 (PLoS ONE, 2017)

Legend:
Conditions in all cases: concentration: 1 μM,replicates: in singlicate; n = 1
PCTK2 = test system: T1, PCTK2
T1 construct: gene CDK17

PCTK3 = test system: T2, PCTK3
T2 construct: gene CDK18

PDGFRA = test system: PDGFRA
PDGFRB = test system: PDGFRB
PDPK1 = test system: PDPK1
PFTAIRE2 = test system: PFTAIRE2
PFTK1 = test system: T3, PFTK1
T3 construct: gene CDK14

PHKG1 = test system: PHKG1
PHKG2 = test system: PHKG2
PIK3C2B = test system: PIK3C2B
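Note: KINOMEscan kinase panel screen.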

SMILES | %Inh (PCTK2) | %Inh (PCTK3) | %Inh (PDGFRA) | %Inh (PDGFRB) | %Inh (PDPK1) | %Inh (PFTAIRE2) | %Inh (PFTK1) | %Inh (PHKG1) | %Inh (PHKG2) | %Inh (PIK3C2B)
Cl.Cl.Nc1nc(-c2ccc3c(N)n[nH]c3c2)cc(N2CCCC(NC(=O)c3ccccc3)C2)n1 (stereo not drawn) [GSK2286775] | 21% | 11% | 0% | 21% | 85% | 18% | 18% | 0% | 0% | 14%
C[C@H]1Oc2cc(cnc2N)-c2c(nn(C)c2C#N)CN(C)C(=O)c2ccc(F)cc21 | 1% | 29% | 0% | 10% | 41% | 10% | 12% | 54% | 100% | 0%
O=C(NCCCN1CCOC1=O)c1cnc(NCc2cc(Cl)ccc2Cl)nc1NC1CCCC1 | 0% | 13% | 0% | 30% | 28% | 0% | 7% | 0% | 13% | 4%
Cc1cc(C(=O)Nc2ccc(Oc3ccc4nc(NC(=O)C5CC5)cn4n3)cc2)nn1-c1ccccc1 | 17% | 4% | 97.7% | 100% | 8% | 0% | 0% | 49% | 0% | 0%
NC(=O)c1cc(-c2ccccc2)cc2c(C3CCNCC3)c[nH]c12 [GSK301362] | 0% | 0% | 0% | 67% | 0% | 21% | 17% | 17% | 0% | 0%
CN(C)CC(O)COc1ccc(Nc2nccc(-c3cnn4nc(N5CCOCC5)ccc34)n2)cc1 (stereo not drawn) [GW767488] | 91.9% | 52% | 56% | 60% | 0% | 16% | 46% | 38% | 81% | 43%
C[C@@H]1CCN(C(=O)CC#N)C[C@@H]1N(C)c1ncnc2[nH]ccc12 | 0% | 8% | 0% | – | 0% | 0% | 21% | 15% | 13% | 0%
Cl.Cl.NC[C@H](CC1CCCCC1)NC(=O)c1cc(Br)c(-c2ccnc3[nH]ccc23)s1 [GSK1581427] | 0% | 0% | 22% | 75% | 0% | 63% | 28% | 20% | 19% | 0%
CCn1c(-c2nonc2N)nc2c(C#CC(C)(C)O)nc(OCCN)cc21.Cl.Cl [GSK902056] | 0% | 0% | 0% | 4% | 0% | 0% | 0% | 0% | 0% | 0%
CCN(CC)CCCCNc1ncc2cc(-c3c(Cl)cccc3Cl)c(NC(=O)NC(C)(C)C)nc2n1 | 0% | 0% | 90.1% | 100% | 0% | 0% | 0% | 0% | 0% | 27%
Cl.Cl.NC[C@H](Cc1ccc(C(F)(F)F)cc1)NC(=O)c1cc(Br)c(-c2ccnc3[nH]ccc23)s1 [GSK1487252] | 0% | 0% | 28% | 54% | 0% | 5% | 0% | 0% | 0% | 0%
O=C(NCCNc1ccnc(NCc2ccc(F)cc2)n1)c1cc2ccccc2s1 [GSK1379944] | 0% | 14% | 0% | 86% | 15% | 7% | 11% | 0% | 0% | 0%
Cc1n[nH]c2ccc(-c3cc(OC[C@@H](N)Cc4ccccc4)cnc3-c3ccoc3)cc12.O=C(O)C(F)(F)F.O=C(O)C(F)(F)F [GSK507358] | 0% | 0% | 0% | 50% | 0% | 0% | 9% | 0% | 0% | 0%
